About 83,000 compounds went through this panel and 20% of them were active in at least one assay; those are over-represented in the sample as a whole.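 How to read the values: 0–100, growth inhibition (40 = 60% inhibited); 0, no net growth; -100 to 0, cell death (-40 = 40% of starting cells died; -100 = all dead).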 Active and inactive are the calls of the source. Rule for the calls: active = growth percent below 10; inactive = the rest.

This test concerns NCI/ADR-RES ovarian. The test is described as follows: NCI-60 one-dose screen, 48 h (100 = growth as untreated, 0 = no growth, -100 = all killed). To be noted: 10 µM unless noted.
Take `N#CC1(O)CCCCC1`: the growth is 94% (inactive).
For `CCCCCCCCNC(=O)C(C)C` the value was 117% (inactive); for `NNc1ncccn1`, 104% (inactive).
For `COc1ccc(/C=C\C(=O)/C=C/c2ccc(OC)cc2)cc1` the value was 99.2% (inactive).
To `Cc1cc(C(=O)NN)c(C#N)c(=O)[nH]1` belongs 99.1% (inactive); to `CC(=O)c1ccc(C)cc1`, 106% (inactive); to `O=C(Nc1ccc([N+](=O)[O-])cc1)C(=O)Nc1ccc([N+](=O)[O-])cc1`, 105% (inactive).
For the compound `NC(CSSCC(N)C(=O)O)C(=O)O` (configuration not stated), the growth is 84.8% (inactive).
`CC(C)C(C)(C)C(=O)C(C)(C)C(C)(C)C`: the growth was 104% (inactive).
For `C=C1C(=O)C2CCN1CC2` the value was 104% (inactive).
As to `CC12CCC3c4ccc(O)cc4CCC3C1CCC2=O` (configuration not stated), the growth was 111% (inactive).
For `CC(=O)CSc1ncnc2nc[nH]c12`, the growth is 101% (inactive).
For `O=[N+]([O-])c1c(Cl)ncnc1Cl` the value was 118% (inactive).
Turning to `CCCCCCCCCCCCCCCCCCSC(=N)N`, the growth is 81% (inactive).
To `O=Cc1ccc(O)c(O)c1` belongs 93.1% (inactive).
For `O=[n+]1ccn([O-])c2ccccc21` the value was 103% (inactive); for `Nc1ccc(F)c(Cl)c1F`, 105% (inactive); for `S=C(NCc1ccccc1)N1CCC(CCCC2CCN(C(=S)NCc3ccccc3)CC2)CC1`, 99.3% (inactive).
For `Clc1ncnc2nc[nH]c12` the value was 103% (inactive); for `CC(C)Sc1ncnc2nc[nH]c12`, 102% (inactive).
`NNc1ncnc2nc[nH]c12`: the growth is 42.7% (inactive).
For `CCOC(=O)CNC` the value was 100% (inactive).
Take `C=CC1=NC(C)(C)CC(C)O1` (configuration not stated): the growth was 112% (inactive).
For `O=C(CC(CC(=O)c1ccccc1)c1ccccn1)c1ccccc1` the value was 97.4% (inactive).
To `CC(=O)OC/C(C)=C\CC(C)COC(C)=O` (configuration not stated) belongs 104% (inactive); to `OCc1cccnc1`, 115% (inactive); to `COc1cccc(N=CNc2cccc(OC)c2)c1`, 91.4% (inactive).
`O=C(Nc1c(Cl)cc(Cl)cc1Cl)ON=C1CCCCC1`: the growth was 109% (inactive).
To `Cc1nc(C)c(C(=O)O)cc1C(=O)O` belongs 107% (inactive).
To `C=CC(C)C(C)(C)O` (configuration not stated) belongs 98.3% (inactive); to `CCC(/C=C\C(C)=O)CC`, 105% (inactive); to `O=[N+]([O-])c1ccc(-c2nc(N(CCO)CCO)c3ccccc3n2)o1`, 5.04% (active).
As to `COC(=O)c1ccccc1C(=O)c1c(C)cc(C)cc1C`, the growth is 102% (inactive).
Consider `Cc1ccc(O)c(N)c1`, for which the growth was 107% (inactive).
To `CC(=O)c1cccc(N(C)S(=O)(=O)c2ccc(C)cc2)c1` belongs 82.4% (inactive); to `O=C1CSc2ccccc2N1`, 98.8% (inactive).
For `Cn1c(=O)c2[nH]c(CCCCC(=O)O)nc2n(C)c1=O` the value was 108% (inactive).
